Source: PubChem
Compounds with a hit are over-represented: about 21% of the library has one in this group of screens.
HCV inh = qHTS Assay for Inhibitors of Hepatitis C Virus (HCV) | 3.4% of 340,000 active | Huh7.5.1 HCVcc-Cre infection, luciferase reporter, 44 h | Potency, µM (doses to about 41.8 µM), for the others: at the top dose activity change, negative = inhibition, most hits filed as inhibitors; further: potency means the concentration at half of the fitted maximal effect; on the % scale 0 is the no-effect control and ±100 the full control effect
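Cells (1,000/well) were plated 4 h before compound, then infected with HCVcc-Cre virus (~0.5 moi). After 44 h further culture, infection was read as luciferase luminescence following a 15 min substrate incubation at room temperature.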
Pf growth 48h = Primary qHTS for delayed death inhibitors of the malarial parasite plastid, 48 hour incubation; 5.9% of 310,000 active; Potency, µM (doses to about 28.7 µM), inactives show top-dose activity change, negative = inhibition, usual class: inhibitors; AID 504832, 2011; P. falciparum luciferase growth in erythrocytes, 48 h; further: potency means the concentration at half of the fitted maximal effect; on the % scale 0 is the no-effect control and ±100 the full control effect
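Luciferase-expressing P. falciparum in infected erythrocytes (2% hematocrit, 0.1% parasitemia final) in RPMI 1640/0.5% Albumax were exposed to compound for 48 hours at 37 C, 5% CO2; growth read as luminescence.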
HCMV antiviral = qHTS Assay for inhibitors of the human cytomegalovirus (HCMV); HFF cells, HCMV-luciferase reporter, 72 h; hits give low values; activity change, negative = inhibition, % at 57.5 µM; 4.5% of 410,000 active; in the data active means activity change below about -60%; inconclusive means no clear call, values can overlap the other calls; inactive means above about -39%; further: on the % scale 0 is the no-effect control and ±100 the full control effect
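HFF cells seeded 16 h at 37C, treated with compounds, infected with luciferase-reporter HCMV at MOI 1 PFU/cell; luciferase read at 72 h post infection, normalized to buffer-only and Salinomycin controls.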
Shiga toxin inh = A qHTS for Small Molecule Inhibitors of Shiga Toxin; 9.2% of 290,000 active; Vero cells, Shiga toxin protein synthesis inhibition reporter; inhibition, % at 38.7 µM; in the data active means inhibition mostly above about 28%, no sharp cut-off; inactive means mostly below about 43%; further: 0% is about no effect
Cycloheximide cs = Cycloheximide Counterscreen for Small Molecule Inhibitors of Shiga Toxin; max response, %; cell reporter, cycloheximide protein synthesis inhibition counterscreen; 12% of 300,000 active; in the data active means max response mostly above about 13%, no sharp cut-off; inactive means mostly below about 14%; further: read at 38.3 µM for the half of the compounds with a filed dose; 0% is about no effect
Pf growth 96h = Primary qHTS for delayed death inhibitors of the malarial parasite plastid, 96 hour incubation; Potency, µM (titrated, usually from 28.7 µM), without a hit: top-dose activity change, negative = inhibition, most hits filed as inhibitors; P. falciparum luciferase reporter growth, 96 h; 6.9% of 320,000 active; further: potency means the concentration at half of the fitted maximal effect; on the % scale 0 is the no-effect control and ±100 the full control effect
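Compounds incubated with erythrocytes infected by luciferase-expressing P. falciparum (2% hematocrit, 0.05% parasitemia final) for 96 hours, 37 C in 5% CO2. Growth inhibition scored as decreased luciferase luminescence.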
The depositor's hits bear a star; ? = inconclusive; . = no result shown; [ ] = remark or other dose. Unless noted, the call rests on the fitted dose curve; in most records, active means well fitted inhibition curve with a large enough effect; inconclusive means small, poorly fitted or top-dose-only effect, or another doubt; inactive means no such curve, though single readings can be large or run the other way.

SMILES	HCV inh	Pf growth 48h	HCMV antiviral	Shiga toxin inh	Cycloheximide cs	Pf growth 96h
COc1ccc(/C(O)=C/C(=O)C(=O)NNC(=O)c2ccccc2)cc1	2.4%	37.5%	?	32.7	29.9*	43.7%
N=C1/C(=C\c2ccc(OC(=O)c3ccc(F)cc3)cc2)C(=O)N=C2SC(N3CCOCC3)=NN12	0.2%	7.9%	?	-7.5	9.9	1.65µM*
CN(C)c1cccc(C(=O)Nc2ccc3nc4n(c(=O)c3c2)CCCCC4)c1	?	.	3.4	53.3*	24.5*	14.7%
O=c1oc2ccccc2cc1-c1nnc(NCc2ccco2)s1	-24.4%	.	176.3	70.2*	32.2*	186.5%
CC(=O)N1c2ccc(S(=O)(=O)N(C)CC(=O)NC3CCCC3)cc2CC1C (configuration not stated)	5.4%	1.1%	?	-3.6	9.5	?
Cc1ccc2c(C)c(C(=O)N(C)C(C)c3ccon3)oc2c1C (configuration not stated)	-18.0%	-10.0%	-2.9	83.0*	59.3*	-23.6%
Cn1c(COc2ccccc2)nnc1SCC(=O)Nc1nnc(C2CC2)s1	6.0%	.	-6.9	.	.	.
CCOC(=O)CN1C(=O)C(Sc2n[nH]c(-c3ccc(C)cc3)n2)CCc2ccccc21 (configuration not stated)	?	?	?	-4.6	2.7	11.7µM*
CC(/C=N/NC(=O)c1cccnc1)=C\c1ccco1	-7.9%	23.9%	1.8	35.3	13.9*	.
CCOC(=O)c1sc(-c2ccccc2)cc1NC(=O)Nc1ccccc1	10µM*	0.0%	-36.3	4.1	8.5	?
CCOC(=O)C1(Cc2cccc(OC)c2)CCN(Cc2cc(OC)ccc2OC)CC1	?	?	-39.8	-3.4	-1.4	10.4µM*
CCOC(=O)c1c(C)[nH]c(C)c1C(=O)COc1ccc(NC(=O)c2ccco2)cc1	-14.3%	?	-64.4*	-4.2	-0.9	13.7%
COc1ccc(N2CCN(C(=O)c3cc4c(s3)-c3ccccc3OC4)CC2)cc1	14.3%	6.8%	?	26.1	0.7	237.2%
COCCNC(=O)C1CCCN(C(=O)c2cncc(Br)c2)CC1 (configuration not stated)	.	.	0.2	.	.	.
CNS(=O)(=O)c1cccc(C(=O)OCC(=O)c2ccc(S(=O)(=O)N3CCCCC3)cc2)c1	-0.2%	13.1µM*	-8.1	.	.	?
CCCCN(CCCNc1ncnc2nc[nH]c12)c1ccccc1	?	?	-6.4	-16.8	-6.6	11.7µM*
CCCCCCN1CCN(c2ccccc2Cl)CC1	7.8%	-14.9%	-32.1	29.2	-2.8	?
N#C/C(=N/Nc1ccc(OC(F)(F)F)cc1)C(N)=S	?	6.57µM*	-98.4*	75.4*	56.7*	1.65µM*
S=c1nc(C2CCCCC2)[nH]c2ccccc12	14.4%	-13.0%	-7.3	24.9	-2.0	2.33µM*
Cc1ccc(-n2c(=O)c3c(cnn3C)n(Cc3ccc(Cl)cc3)c2=O)cc1	.	.	-2.2	.	.	.
CCOC(=O)CSc1nc2ccc(NC(=O)COc3ccccc3)cc2s1	.	.	0.6	.	.	.
COc1cc(CNn2c(C)n[nH]c2=S)cc(Br)c1OCc1ccc(F)cc1	?	-13.5%	?	-11.2	-3.2	?
c1ccc2[nH]c(-c3ccc4c(c3)OCO4)nc2c1	-4.1%	.	59.1	.	.	.
O=C(c1ccc(COc2ccccc2Cl)o1)N1CCN(c2ccccc2)CC1	?	.	29.5	-12.8	-3.0	?
COc1cc(/C=C/c2ccc3cccc([N+](=O)[O-])c3n2)ccc1OCC(=O)O	8.2%	8.2%[5.75 µM]	-0.3	-7.2	-6.0	41.3%[5.75 µM]
SMILES	HCV inh	Pf growth 48h	HCMV antiviral	Shiga toxin inh	Cycloheximide cs	Pf growth 96h
COc1ccc(C(CCN(Cc2ccc(OC)c(OC)c2)C(C)=O)c2ccccc2)cc1 (configuration not stated)	0.1%	?	-29.3	-14.8	-5.6	?
O=C1/C(=C\Nc2ccc(Cl)cc2)CCN1c1ncccn1	4.5%	203.2%	37.5	88.9*	23.0*	223.6%
COC(=O)C(c1ccccc1)(c1cn(C)c2ccc(OC)cc12)C(Nc1ccccc1)c1ccccc1 (configuration not stated)	.	.	-24.0	.	.	.
CSc1ccc(Cn2c(C)c(C(=O)NCc3ccc(Cl)c(Cl)c3)sc2=O)cc1	.	.	-16.4	.	.	.
Cc1ccccc1OCC(=O)NCC(c1ccco1)N1CCCCC1 (configuration not stated)	?	22.2%	-17.1	-5.9	-3.3	?
O=C(Cn1c2[n+](c3ccc(C(F)(F)F)cc31)CCCCC2)c1cccc([N+](=O)[O-])c1	-16.4%	14.7µM*	1.9	1.0	4.2	13.1µM*
CCc1ccccc1NC(=O)c1cc(C)no1	12.3%	-21.1%	?	5.0	-2.1	15.7%
Cn1cc(CN2CCN(CCO)CC2)c(-c2ccc(Oc3ccccc3)cc2)n1	-16.2%	0.3%	-6.4	11.7	-2.6	45.6%
COc1cc(-c2cc(C(=O)Nc3ccc(S(=O)(=O)NCc4ccco4)cc3)c3ccccc3n2)cc(OC)c1OC	0.282µM*	10.4µM*	-63.2*	9.7	3.5	16.5µM*
Cc1ccccc1C(=O)c1cccn1CC(=O)NC1CCCC(C)C1C (configuration not stated)	?	-19.3%	-8.5	-11.6	-2.3	57.0%
Cc1cc([N+](=O)[O-])nn1CC(=O)c1ccccc1	2.5%	-3.6%	-14.4	-21.4	1.4	-3.0%
CCOc1ccc2c(c1)OC(c1ccc(OC)cc1)(C(F)(F)F)NC2=O (configuration not stated)	10.2%	?	-30.0	1.8	1.8	?
CCC(=O)Nc1sc(C(=O)Nc2ccccc2F)c(C)c1C(=O)OC	-27.8%	5.5%	73.0	52.3*	6.9	2.08µM*
CC(OC(=O)c1ccncc1)C(=O)Nc1ccc([N+](=O)[O-])cc1Cl (configuration not stated)	3.6%	37.2%	-15.2	3.7	10.1	97.2%
O=C(O)CCn1cc(C(=O)O)c(-c2ccccc2)n1	10.4%	7.4%	-35.3	-13.1	8.3	63.9%
c1ccc(CCc2nc(-c3ccccc3)no2)cc1	9.6%	117.9%	12.5	128.6*	34.5*	97.3%
Cc1ccccc1C(=O)Nc1cccc(-c2ccc(N3CCOCC3)nn2)c1	-6.4%	67.6%	5.8	.	.	51.6%
COc1cccc(C(=O)Nc2nc(-c3ccncc3)cs2)c1	-11.1%	30.1%	?	30.8	6.4	-24.0%
COc1ccc(N/C=C2/CCCCC2=O)cc1	1.5%	47.4%	-5.9	129.1*	77.9*	?
Cn1nc(OC(=O)Nc2ccccc2)cc1C(F)(F)F	.	63.2%	.	37.2*	27.9*	87.1%
CC(=O)Nc1ccc(C(=O)OCCc2ccccc2)cc1	1.4%	157.6%	2.0	64.4*	41.8*	260.4%
